ATXN2 expr inh = Primary qHTS for Inhibitors of ATXN expression; HEK-293 ATXN2-luciferase reporter, luminescence, 24 h; Potency, µM (top dose mostly 57 µM), most hits filed as inhibitors; actives 0.72% (n = 360,000); AID 1745845, 2022; also: nearly all actives have a fitted effect of over 55% in size
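qHTS (up to 57 uM final) was run with 24 h compound exposure of reporter cells at 37 °C. Each well was multiplexed: SteadyGlo luminescence measured ATXN2-luciferase expression after a fluorogenic Gly-Phe-AFC viability readout (25 uM final).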
KB-V1 cytotox = qHTS assay for MDR1-selective chemotherapeutics: Primary screen using the drug-selected MDR subline cells KB-V1; Potency, µM (top dose mostly 46.1 µM), usual class: cytotoxic; AID 1347076, 2019; actives 3.4% (n = 400,000); KB-V1 MDR cells viability, CellTiter-Glo, 72 h; also: nearly all actives have a fitted effect of over 60% in size
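KB-V1, DMEM (no phenol red) + 10% FBS; cpd pin-transferred, titration series; 72 h, 37 degrees C; CellTiter-Glo, luminescence. Data normalized, curve-fit.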
HT1080 IDH1KD tx = qHTS for induction of synthetic lethality in tumor cells producing 2HG: qHTS for the HT-1080-IDH1KD cell line. HT-1080 IDH1 knockdown viability, ATP luminescence, 48 h. Potency, µM (titrated, usually from 46.1 µM), actives largely listed as cytotoxic. actives 2% (n = 360,000). AID 686971, 2013
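IDH1KD HT-1080 cells, 750/well, RPMI + 5% FBS; compound pinned after 2 h settling; 48 h, 37 °C; CellTiter-Glo luminescence; % activity normalised to DMSO and no-cell wells; curves fitted, classed by r2 and efficacy.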
S2 tox = Viability Counterscreen for Primary qHTS for Inhibitors of ATXN expression; S2 cells (HEK-293 line with an ATXN2-luciferase reporter) viability, CellTiter-Fluor protease fluorescence, 24 h; Potency, µM (series often up to 56.7 µM), hits mostly cytotoxic; actives 0.49% (n = 400,000); also: nearly all actives have a fitted effect of over 40% in size
KB-3-1 tox = qHTS assay for MDR1-selective chemotherapeutics: Primary screen using the parental adenocarcinoma cell KB-3-1. KB-3-1 viability, CellTiter-Glo ATP luminescence, 72 h. Potency, µM (top dose mostly 46.1 µM), hits mostly cytotoxic. actives 1.4% (n = 400,000). AID 1347075, 2019; also: nearly all actives have a fitted effect of over 60% in size
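Screening of KB-3-1 cells (DMEM, 10% FBS, phenol-red free) ran from lowest to highest compound concentration; after 72 h at 37 °C viability was read luminescently and curves fitted.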
HT1080NT lethal = qHTS for induction of synthetic lethality in tumor cells producing 2HG: qHTS for the HT-1080-NT fibrosarcoma cell line; HT-1080-NT fibrosarcoma viability, CellTiter-Glo ATP luminescence, 48 h; Potency, µM (titrated, usually from 46.1 µM), hits mostly cytotoxic; actives 1.6% (n = 360,000); AID 686970, 2013;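 also: NT is the 2HG producing partner of a matched IDH1 knockdown line; nearly all actives have a fitted effect of over 55% in size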
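Toxicity toward the 2HG-producing NT line was scored as %Activity, normalised to DMSO and no-cell wells, from CellTiter-Glo luminescence after 48 hours' treatment.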
A number is an active result; – = inactive; ? = inconclusive; · = no result given; + = active, no number; ! = not active in a repeat. The list is not random: actives were taken first. Their share in the collection is about 6.2%. Calls follow the shape of the dose curve; as a rule, active = well fitted curve in the direction sought with a large enough effect; inconclusive = small, poorly fitted or top-dose-only effect, or another doubt; inactive = no such curve, though single readings can be large; an effect the other way counts as inactive or inconclusive.

SMILES	ATXN2 expr inh	KB-V1 cytotox	HT1080 IDH1KD tx	S2 tox	KB-3-1 tox	HT1080NT lethal
CCc1ccc2c(c1)Sc1ccccc1CC2N1CCN(C)CC1 (centres undefined)	·	–	–	·	–	–
O=C1OCC2=C1C(c1ccc3c(c1)OCO3)Sc1ccccc1N2 (centres undefined)	–	–	–	–	–	–
COc1ccc(C2c3cc4c(cc3OC(NNC(N)=O)C2C)OCO4)cc1 (centres undefined)	–	9.2µM	16µM	–	6.5µM	?
O=C1CCCc2nc(N3CCN(Cc4ccccc4)CC3)ncc21	–	21µM	–	–	–	–
CC(=O)Nc1ccc(C2=NOC(C)(C)C(=O)N2Cc2cccc(C#N)c2)cc1	–	–	–	–	–	–
O=[N+]([O-])c1ccccc1-c1ccc(/C=N/n2cnnc2)o1	–	?	–	–	–	–
COc1ccc(-c2ccc(SCC(=O)c3cccs3)nn2)cc1	–	16µM	–	–	?	–
CN(C)[C@@H](CCOc1cccc2ccccc12)c1ccccc1	31.6µM!	·	·	?	·	·
COc1ccc(-n2c(CCc3ccccc3)nnc2SCC(=O)NCc2ccccc2)cc1	–	–	–	–	–	–
CS(=O)(=O)N1CCCC(c2nc(-c3ccc(S(=O)(=O)NCc4ccccc4)cc3)no2)C1 (centres undefined)	?	3.3µM	?	–	?	?
CCNC(=S)NNC(=O)c1csc(C(C)C)c1	–	21µM	–	?	?	–
CCCCc1c(-c2cccc(Cl)c2)ncn1CCc1ccccc1OC	?	10.3µM	?	·	?	?
COC(=O)C1=C(C)N(C(C)C)C(=O)C1(NC(=O)c1ccccc1OC)C(F)(F)F (centres undefined)	–	–	·	–	–	·
CCOc1cc2c(cc1O)CCC1C2CCC2(C)C(O)CCC12 (centres undefined)	–	?	?	?	?	?
Cc1ccc(NC(=S)NNC(=O)CCn2cc(C)cn2)cc1	–	?	6.31µM	–	–	2.82µM
O=[N+]([O-])c1cc(C(F)(F)F)cc([N+](=O)[O-])c1NCCCNc1ccc([N+](=O)[O-])c2cccnc12	–	10µM	–	–	–	–
CCCNC(=O)c1ccc2c(c1)C1C3CCC(C3)C1C(c1ccccc1)N2 (centres undefined)	–	21µM	–	–	?	–
COc1ccc(/C=C(/CC(=O)Nc2ccccc2)c2nc3ccccc3s2)cc1	–	–	–	–	–	–
CC(CN(C)C)C(C)(O)Cc1ccc(Cl)cc1 (centres undefined)	–	·	·	–	·	·
COc1cc(Cl)c(C)cc1NC(=O)c1cc(CN2CCOCC2)on1	–	–	·	–	–	·
Cc1ccc(OCC(=O)Nc2ccc(S(=O)(=O)N(C)C3CCN(C)CC3)cc2)c(C)c1	?	–	–	?	–	–
Cc1ccc(S(=O)(=O)N(C)CCCC(=O)Nc2cccc3ccccc23)cc1	–	11.6µM	–	–	–	?
Cc1cc(C)n(CCC(=O)NCC2Cc3cc(Cl)cc(-c4cnccn4)c3O2)n1 (centres undefined)	·	·	·	–	·	·
Cc1cccc(NCc2nnc(-c3ccccc3)o2)c1C	–	18.4µM	–	–	–	–
COc1ccc(/C=C2\SC(=N)N(c3nccs3)C2=O)cc1OC	11.2µM	–	?	?	?	?
SMILES	ATXN2 expr inh	KB-V1 cytotox	HT1080 IDH1KD tx	S2 tox	KB-3-1 tox	HT1080NT lethal
Cc1ccc(-c2nnc(SCC(=O)Nc3ccccc3F)o2)cc1	–	8.2µM	21µM	–	5.2µM	13µM
COc1ccccc1NC(=O)N1CCN(c2nnc(C)c3c(C)n(-c4ccccc4)nc23)CC1	?	–	·	–	–	·
O=[N+]([O-])c1c(Nc2ccccc2O)cc(Cl)c2nonc12	13µM	?	5.8µM	13µM	?	10µM
COc1ccc(CNC(=O)C/C(C)=N/NC(=O)COc2ccc(C)cc2Br)cc1	–	?	18µM	–	5.8µM	16µM
CNC(=O)c1ccsc1NC(=O)c1ccc(S(=O)(=O)N2CCCc3ccccc32)cc1	?	?	–	–	8.2µM	–
CCN(CC)c1ccc(NC(=O)c2ccc3c(c2)OCO3)cc1	–	?	21µM	?	?	?
Cc1cc(C)c2nc(NC(=O)c3ccc(S(=O)(=O)N4CCC(C)CC4)cc3)sc2c1	–	–	·	?	–	·
CCCc1n[nH]c(=O)c2c1nnn2Cc1ccccc1	–	–	–	–	–	–
CC(O)(c1ccccc1)c1nc(-c2ccncc2)cs1 (centres undefined)	–	?	–	–	–	+
C=CCOC(=O)C1=C(C)OC(N)=C(C#N)C1c1ccc(OC)c(CSc2ccccn2)c1 (centres undefined)	·	?	–	?	–	–
CCOC(=O)C1CCN(CC(O)COCc2ccc3c(c2)OCO3)CC1 (centres undefined)	–	–	–	–	–	–
CCOC(=O)c1scc(-c2ccc(C)cc2)c1S(=O)(=O)Nc1cc(Cl)ccc1OC	–	–	·	–	–	·
Cc1nc2ccc(NC(=O)c3ccccc3)cc2s1	–	–	–	–	–	–
CCN(CC)C(=O)CSc1nc(-c2ccccc2F)nc2c1Cc1c(CO)cnc(C)c1O2	–	–	·	–	–	·
COc1ccc(-c2ccc3[nH]c4c(c3c2)CCN2C[C@@H]([C@H](C)O)[C@@H](N(C)C(=O)Nc3cc(Cl)cc(Cl)c3)C[C@@H]42)cc1	–	?	21µM	·	–	?
CCOC(=O)CNC(c1ccccc1)c1cc(Br)ccc1NC(=O)c1cccc(Cl)c1 (centres undefined)	–	?	·	?	–	·
Cc1c(N2C(=O)/C(=C\c3ccccc3O)SC2=S)c(=O)n(-c2ccccc2)n1C	–	–	–	–	–	–
CC(=O)C(C)Oc1ccc2c3c(c(=O)oc2c1)CCCC3 (centres undefined)	–	–	–	–	–	–
CC(C)N(CC(=O)Nc1ccc(Cl)cc1C(F)(F)F)C(=O)CCl	19µM	?	6.5µM	?	–	6.5µM
COc1ccc2ccccc2c1/C=N/NC(=O)c1nnn(-c2nonc2N)c1C(C)C	–	?	?	–	–	–
Cc1ccc2c(c1)N(C(=O)NCc1ccccc1)CCO2	·	–	·	·	–	·
Cc1ccccc1C(C(=O)NC1CCCCC1)N(C(=O)Cn1ccnc1C)c1cccc(F)c1 (centres undefined)	–	·	·	·	·	·
CCCCCCSc1cc(-c2nc3cnccn3c2NCCCC)ccc1OC	?	–	–	·	–	–
O=[N+]([O-])c1cc(CN2CCOCC2)c2cccnc2c1O	–	–	?	?	–	–

Compound activity: PubChem BioAssay, National Center for Advancing Translational Sciences (NCATS)
